Data reported in the supplement of paper PMC11732987, “Enantioselective OTUD7B fragment discovery through chemoproteomics screening and high-throughput optimisation” (Communications Chemistry, 2025).

Key:
Test in all cases: log2 ratio of Biotin-Ahx-Ub-VS probe labelling (fragment/DMSO); higher = less target engagement (more negative = stronger competition), active = hit call of the paper (q ≤ 0.05, log2 ratio ≤ -1)
Conditions in all cases: compound concentration: 200 uM; treatment time: 3 h
USP34 = USP34 (UniProt Q70CQ2)
Outline: (§1)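 Triplicate samples of HEK293T lysate, 495 µg each, received fragment at 200 µM or vehicle for 3 h, followed by Biotin-Ahx-Ub-VS (0.5 µM final) for 1 h. After NeutrAvidin enrichment of labelled DUBs and LysC/trypsin digestion, peptides were run by diaPASEF LC-MS/MS. The values are average log2 fragment/vehicle ratios from global-median-normalised Spectronaut label-free quantities, tested by unpaired t-test on proteins having ≥2 unique peptides.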

USP36 = molecular target: T1, USP36 (UniProt Q9P275)
T1 sequence (whole entry): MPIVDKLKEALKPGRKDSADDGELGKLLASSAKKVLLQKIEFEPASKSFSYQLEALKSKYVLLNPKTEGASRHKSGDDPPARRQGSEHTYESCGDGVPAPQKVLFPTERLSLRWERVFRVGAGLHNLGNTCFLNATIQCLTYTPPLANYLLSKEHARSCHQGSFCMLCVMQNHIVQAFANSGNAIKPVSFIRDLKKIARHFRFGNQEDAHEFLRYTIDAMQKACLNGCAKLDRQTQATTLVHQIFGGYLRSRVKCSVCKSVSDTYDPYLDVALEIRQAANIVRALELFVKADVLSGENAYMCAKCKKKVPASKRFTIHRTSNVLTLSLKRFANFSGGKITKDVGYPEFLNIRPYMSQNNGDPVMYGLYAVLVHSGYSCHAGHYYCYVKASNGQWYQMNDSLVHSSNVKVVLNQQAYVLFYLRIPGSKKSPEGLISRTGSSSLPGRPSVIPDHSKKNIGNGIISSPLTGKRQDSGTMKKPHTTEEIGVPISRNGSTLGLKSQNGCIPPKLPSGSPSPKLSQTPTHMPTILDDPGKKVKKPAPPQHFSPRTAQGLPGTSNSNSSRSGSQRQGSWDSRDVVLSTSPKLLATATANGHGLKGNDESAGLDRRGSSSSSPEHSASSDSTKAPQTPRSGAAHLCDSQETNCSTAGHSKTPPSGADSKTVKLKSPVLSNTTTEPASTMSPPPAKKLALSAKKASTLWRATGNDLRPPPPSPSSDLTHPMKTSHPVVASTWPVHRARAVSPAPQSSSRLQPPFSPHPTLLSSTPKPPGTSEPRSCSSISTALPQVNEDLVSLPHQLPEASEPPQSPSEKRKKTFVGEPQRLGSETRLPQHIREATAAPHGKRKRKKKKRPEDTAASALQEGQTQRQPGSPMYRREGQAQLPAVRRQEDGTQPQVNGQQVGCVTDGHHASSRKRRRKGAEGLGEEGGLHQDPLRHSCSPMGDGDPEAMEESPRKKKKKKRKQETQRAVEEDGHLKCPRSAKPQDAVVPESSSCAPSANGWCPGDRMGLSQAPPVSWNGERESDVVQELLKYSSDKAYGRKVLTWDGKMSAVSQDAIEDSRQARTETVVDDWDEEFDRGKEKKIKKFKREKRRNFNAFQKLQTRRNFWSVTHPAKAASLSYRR
Outline: as §1

USP38 = molecular target: T2, USP38 (UniProt Q8NB14)
T2 sequence (whole entry): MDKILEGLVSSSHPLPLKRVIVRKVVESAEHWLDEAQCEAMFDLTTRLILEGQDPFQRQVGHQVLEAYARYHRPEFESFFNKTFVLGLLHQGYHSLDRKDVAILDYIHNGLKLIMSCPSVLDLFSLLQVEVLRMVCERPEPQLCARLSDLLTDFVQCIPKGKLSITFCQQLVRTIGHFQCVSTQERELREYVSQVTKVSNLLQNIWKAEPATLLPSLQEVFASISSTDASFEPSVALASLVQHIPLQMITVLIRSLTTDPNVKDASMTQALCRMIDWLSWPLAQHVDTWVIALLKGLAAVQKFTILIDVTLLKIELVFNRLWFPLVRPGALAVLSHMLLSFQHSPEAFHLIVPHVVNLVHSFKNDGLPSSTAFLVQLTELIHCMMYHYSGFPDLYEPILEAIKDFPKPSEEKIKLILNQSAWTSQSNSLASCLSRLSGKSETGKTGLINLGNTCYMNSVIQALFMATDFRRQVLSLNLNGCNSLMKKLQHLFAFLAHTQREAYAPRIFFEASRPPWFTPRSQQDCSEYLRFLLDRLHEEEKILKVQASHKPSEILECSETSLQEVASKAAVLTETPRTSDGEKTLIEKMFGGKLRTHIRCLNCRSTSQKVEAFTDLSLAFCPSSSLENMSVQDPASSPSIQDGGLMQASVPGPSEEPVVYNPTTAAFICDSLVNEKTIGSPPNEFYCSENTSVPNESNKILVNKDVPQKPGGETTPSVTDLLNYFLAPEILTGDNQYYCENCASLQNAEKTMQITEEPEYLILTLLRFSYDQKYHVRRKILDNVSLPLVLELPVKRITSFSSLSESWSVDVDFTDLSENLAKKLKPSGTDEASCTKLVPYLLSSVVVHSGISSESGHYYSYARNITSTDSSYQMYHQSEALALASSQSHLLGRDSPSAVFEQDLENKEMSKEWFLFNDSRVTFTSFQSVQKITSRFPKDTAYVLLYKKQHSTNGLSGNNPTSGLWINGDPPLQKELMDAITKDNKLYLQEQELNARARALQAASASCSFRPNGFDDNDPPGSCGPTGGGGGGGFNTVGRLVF
Outline: as §1

USP39 = molecular target: T3, USP39 (UniProt Q53GS9)
T3 sequence (whole entry): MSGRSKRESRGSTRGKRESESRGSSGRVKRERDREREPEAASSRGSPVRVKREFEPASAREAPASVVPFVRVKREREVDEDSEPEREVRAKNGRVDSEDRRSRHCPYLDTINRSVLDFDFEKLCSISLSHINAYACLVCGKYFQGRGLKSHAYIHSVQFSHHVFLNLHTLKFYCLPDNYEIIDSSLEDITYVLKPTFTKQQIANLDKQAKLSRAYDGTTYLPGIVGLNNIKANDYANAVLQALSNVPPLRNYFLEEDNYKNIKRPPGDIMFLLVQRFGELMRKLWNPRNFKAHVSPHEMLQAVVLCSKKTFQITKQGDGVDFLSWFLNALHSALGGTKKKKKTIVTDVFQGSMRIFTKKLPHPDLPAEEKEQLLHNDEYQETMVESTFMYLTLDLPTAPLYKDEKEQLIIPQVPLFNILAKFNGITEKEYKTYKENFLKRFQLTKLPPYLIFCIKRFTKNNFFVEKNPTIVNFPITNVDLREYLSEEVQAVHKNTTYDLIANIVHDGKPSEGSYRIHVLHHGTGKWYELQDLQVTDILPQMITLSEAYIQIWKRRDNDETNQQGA
Outline: as §1

USP4 = molecular target: T4, USP4 (UniProt Q13107)
T4 sequence (whole entry): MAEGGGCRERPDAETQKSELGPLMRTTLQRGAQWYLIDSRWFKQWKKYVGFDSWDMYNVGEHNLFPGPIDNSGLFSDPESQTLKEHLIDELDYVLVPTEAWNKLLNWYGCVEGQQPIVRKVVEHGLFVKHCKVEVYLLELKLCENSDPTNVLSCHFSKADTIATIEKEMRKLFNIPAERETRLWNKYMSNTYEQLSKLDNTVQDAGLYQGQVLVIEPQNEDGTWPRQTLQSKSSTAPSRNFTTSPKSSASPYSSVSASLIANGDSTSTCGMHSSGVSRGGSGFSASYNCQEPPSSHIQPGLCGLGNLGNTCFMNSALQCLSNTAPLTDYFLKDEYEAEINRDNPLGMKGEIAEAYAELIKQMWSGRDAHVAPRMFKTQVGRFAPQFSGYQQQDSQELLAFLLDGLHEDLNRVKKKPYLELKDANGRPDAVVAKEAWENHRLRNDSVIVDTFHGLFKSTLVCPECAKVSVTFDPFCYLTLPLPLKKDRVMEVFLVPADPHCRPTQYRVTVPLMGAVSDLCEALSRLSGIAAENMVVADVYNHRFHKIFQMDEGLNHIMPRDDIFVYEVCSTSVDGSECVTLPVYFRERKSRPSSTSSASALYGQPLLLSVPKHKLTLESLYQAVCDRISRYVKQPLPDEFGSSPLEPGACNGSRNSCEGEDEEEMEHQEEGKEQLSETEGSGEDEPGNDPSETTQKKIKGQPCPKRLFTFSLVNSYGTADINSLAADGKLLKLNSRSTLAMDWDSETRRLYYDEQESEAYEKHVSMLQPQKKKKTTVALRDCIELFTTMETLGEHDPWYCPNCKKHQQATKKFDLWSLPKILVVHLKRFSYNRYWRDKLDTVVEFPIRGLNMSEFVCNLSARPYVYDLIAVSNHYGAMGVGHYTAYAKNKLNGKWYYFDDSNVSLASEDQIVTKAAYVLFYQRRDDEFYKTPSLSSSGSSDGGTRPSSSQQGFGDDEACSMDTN
Outline: as §1

Measured: log2 ratio of Biotin-Ahx-Ub-VS probe labelling

Chain of USP34 (Q70CQ2 whole entry, the tested form may be a part): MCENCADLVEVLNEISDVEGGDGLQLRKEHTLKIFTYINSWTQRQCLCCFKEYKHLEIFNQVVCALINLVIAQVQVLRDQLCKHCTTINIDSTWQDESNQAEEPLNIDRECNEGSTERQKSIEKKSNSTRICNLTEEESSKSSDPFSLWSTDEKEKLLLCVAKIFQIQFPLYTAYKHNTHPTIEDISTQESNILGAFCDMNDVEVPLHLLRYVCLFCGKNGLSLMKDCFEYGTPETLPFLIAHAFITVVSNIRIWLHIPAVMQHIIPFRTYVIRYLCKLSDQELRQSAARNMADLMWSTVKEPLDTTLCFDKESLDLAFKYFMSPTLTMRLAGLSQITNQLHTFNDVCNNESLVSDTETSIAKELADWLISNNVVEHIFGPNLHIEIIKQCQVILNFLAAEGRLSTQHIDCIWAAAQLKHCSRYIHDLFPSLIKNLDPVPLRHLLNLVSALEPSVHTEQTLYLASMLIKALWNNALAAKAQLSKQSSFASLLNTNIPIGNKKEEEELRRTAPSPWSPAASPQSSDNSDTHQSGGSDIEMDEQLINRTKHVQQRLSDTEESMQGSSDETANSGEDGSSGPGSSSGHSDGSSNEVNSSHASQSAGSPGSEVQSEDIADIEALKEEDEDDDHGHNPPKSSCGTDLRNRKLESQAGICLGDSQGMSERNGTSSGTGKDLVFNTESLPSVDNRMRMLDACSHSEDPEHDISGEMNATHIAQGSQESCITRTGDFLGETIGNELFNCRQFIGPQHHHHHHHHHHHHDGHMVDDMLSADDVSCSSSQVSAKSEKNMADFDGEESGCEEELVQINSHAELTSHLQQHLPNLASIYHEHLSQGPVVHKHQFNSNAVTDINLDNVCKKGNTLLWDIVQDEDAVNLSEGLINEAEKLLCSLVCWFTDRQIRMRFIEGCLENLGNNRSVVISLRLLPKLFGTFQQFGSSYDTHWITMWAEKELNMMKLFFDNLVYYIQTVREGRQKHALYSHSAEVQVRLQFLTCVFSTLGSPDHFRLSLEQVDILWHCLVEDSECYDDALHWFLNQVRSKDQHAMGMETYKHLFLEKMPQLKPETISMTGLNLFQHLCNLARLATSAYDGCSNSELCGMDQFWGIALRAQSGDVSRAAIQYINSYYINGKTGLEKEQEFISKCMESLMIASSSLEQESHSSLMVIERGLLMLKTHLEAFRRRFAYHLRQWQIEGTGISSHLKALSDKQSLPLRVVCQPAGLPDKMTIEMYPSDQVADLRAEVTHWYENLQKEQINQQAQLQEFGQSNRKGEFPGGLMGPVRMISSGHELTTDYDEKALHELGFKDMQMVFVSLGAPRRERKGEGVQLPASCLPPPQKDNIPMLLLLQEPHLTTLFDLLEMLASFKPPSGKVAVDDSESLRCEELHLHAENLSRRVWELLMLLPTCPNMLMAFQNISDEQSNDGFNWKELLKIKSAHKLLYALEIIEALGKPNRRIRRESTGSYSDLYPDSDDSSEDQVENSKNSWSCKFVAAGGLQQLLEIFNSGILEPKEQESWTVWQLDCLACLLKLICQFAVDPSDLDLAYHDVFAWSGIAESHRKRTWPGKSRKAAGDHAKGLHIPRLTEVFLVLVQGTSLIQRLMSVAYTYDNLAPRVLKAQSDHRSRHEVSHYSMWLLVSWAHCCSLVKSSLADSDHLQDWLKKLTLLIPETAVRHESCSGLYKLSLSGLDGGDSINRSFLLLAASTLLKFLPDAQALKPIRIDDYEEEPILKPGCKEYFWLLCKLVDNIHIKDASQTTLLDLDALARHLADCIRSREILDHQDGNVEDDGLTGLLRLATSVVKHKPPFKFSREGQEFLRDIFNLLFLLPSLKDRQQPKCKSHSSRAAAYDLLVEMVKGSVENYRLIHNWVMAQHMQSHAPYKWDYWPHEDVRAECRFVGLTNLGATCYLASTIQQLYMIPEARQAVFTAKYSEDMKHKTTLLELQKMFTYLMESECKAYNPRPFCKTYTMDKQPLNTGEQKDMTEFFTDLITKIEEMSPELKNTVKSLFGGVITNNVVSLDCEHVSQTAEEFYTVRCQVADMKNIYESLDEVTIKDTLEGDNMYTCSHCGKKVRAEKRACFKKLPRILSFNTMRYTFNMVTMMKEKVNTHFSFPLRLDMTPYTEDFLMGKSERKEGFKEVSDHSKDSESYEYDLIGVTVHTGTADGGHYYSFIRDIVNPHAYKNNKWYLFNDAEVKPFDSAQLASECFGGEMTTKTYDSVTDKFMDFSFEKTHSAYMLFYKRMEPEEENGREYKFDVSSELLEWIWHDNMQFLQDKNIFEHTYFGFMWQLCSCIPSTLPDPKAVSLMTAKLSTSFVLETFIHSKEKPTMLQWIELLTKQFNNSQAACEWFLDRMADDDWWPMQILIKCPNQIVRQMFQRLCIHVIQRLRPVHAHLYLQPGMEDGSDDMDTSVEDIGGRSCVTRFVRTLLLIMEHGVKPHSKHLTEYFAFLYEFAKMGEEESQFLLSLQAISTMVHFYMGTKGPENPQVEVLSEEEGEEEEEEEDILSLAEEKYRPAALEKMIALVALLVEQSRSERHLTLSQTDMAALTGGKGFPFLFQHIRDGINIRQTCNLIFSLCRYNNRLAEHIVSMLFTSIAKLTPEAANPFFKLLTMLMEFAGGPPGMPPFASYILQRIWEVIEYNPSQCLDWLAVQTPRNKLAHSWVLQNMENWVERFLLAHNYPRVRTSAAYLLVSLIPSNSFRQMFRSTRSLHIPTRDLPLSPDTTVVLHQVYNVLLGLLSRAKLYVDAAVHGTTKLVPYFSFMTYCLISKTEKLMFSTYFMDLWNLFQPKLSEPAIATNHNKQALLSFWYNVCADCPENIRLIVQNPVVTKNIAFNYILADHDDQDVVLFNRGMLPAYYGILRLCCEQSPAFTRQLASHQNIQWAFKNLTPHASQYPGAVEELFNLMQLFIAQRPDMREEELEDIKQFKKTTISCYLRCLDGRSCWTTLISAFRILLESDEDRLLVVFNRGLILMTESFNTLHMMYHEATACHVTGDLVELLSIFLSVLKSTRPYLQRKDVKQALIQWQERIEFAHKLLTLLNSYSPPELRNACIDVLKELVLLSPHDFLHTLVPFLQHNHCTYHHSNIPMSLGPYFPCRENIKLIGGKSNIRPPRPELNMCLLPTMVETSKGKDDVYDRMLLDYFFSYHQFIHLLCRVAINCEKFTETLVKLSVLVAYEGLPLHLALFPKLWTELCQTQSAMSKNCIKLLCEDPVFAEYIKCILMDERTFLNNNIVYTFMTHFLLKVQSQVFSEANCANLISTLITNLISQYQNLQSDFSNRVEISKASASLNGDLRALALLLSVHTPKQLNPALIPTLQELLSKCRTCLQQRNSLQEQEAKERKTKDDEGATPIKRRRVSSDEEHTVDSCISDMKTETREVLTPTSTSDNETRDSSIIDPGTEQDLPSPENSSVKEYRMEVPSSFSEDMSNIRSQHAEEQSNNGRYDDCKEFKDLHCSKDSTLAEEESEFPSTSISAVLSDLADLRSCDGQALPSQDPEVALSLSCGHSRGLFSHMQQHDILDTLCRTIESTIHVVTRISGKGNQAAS

NC(=O)C1CCCCN1C(=O)CCl (stereo not given)
inactive: USP34 -0.0479 | USP36 -0.322 | USP38 0.0849 | USP39 0.0987 | USP4 -0.0651
